Test results from the supplement of paper PMC7866885, “A novel bicyclic 2,4-diaminopyrimidine inhibitor of Streptococcus suis dihydrofolate reductase” (PeerJ, 2021).
± gives the standard deviation.

System: Streptococcus suis HE06
Assay: percent growth relative to DMSO control; higher = less growth inhibition
Details: 10 µM; incubation time 18 h
Experimental: (§1)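 CLSI broth microdilution: 5x10^4 CFU of Streptococcus suis (strain P1/7 or HE06) incubated with 10 µM Pathogen Box compound in cation-adjusted Mueller Hinton broth, 37 °C, 5% CO2, 18 h. Growth read as OD600 and expressed as percent of the DMSO-treated control (100%); mean ± SD of three independent experiments.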

Compound | percent growth
COc1cccc(-c2nc3c(N4CCCC4)cccc3n2CC2CCCN2)n1 (stereo not drawn) | 84.4 ± 7%
CN(C(=O)c1cc2c(-c3cncnc3)cccc2[nH]1)c1ccccc1 | 102 ± 29%
Nc1ncnc2c1ncn2[C@@H]1O[C@H](COS(=O)(=O)NC(=O)c2ccccc2O)[C@@H](O)[C@H]1O | 97.4 ± 8.2%
COc1cc2ncnc(NC3CCN(Cc4ccccc4)CC3)c2cc1OC | 103 ± 27%
CC1(C)Cc2c(c(N3CCOCC3)nc3snc(Br)c23)CO1 | 94.1 ± 2%
O=C(C(Cc1c[nH]c2ccccc12)NS(=O)(=O)c1ccc(Cl)cc1)N1CCCCC1 (stereo not drawn) | 89.3 ± 4.7%
CC(c1cc(Cl)cc(Cl)c1)N(C)c1ncc2c(N)nc(N)nc2n1 (stereo not drawn) | 84.7 ± 21%
COc1cc(NC(C)CCCN)c2ncccc2c1 (stereo not drawn) | 90.6 ± 4%
CC1COC2(CCN(c3nc(=O)c4cc(C(F)(F)F)cc([N+](=O)[O-])c4s3)CC2)O1 (stereo not drawn) | 80.1 ± 1.6%
COc1cccc(OC)c1C(=O)Nc1ccc(Cl)c(-c2nc3ccccc3s2)c1 | 98.9 ± 8.3%
Cc1ccc(NC(=O)c2nc[nH]c2C(=O)Nc2nc3ccccc3[nH]2)c(C)c1 | 47.8 ± 38%
CCc1c(C)nc(-n2nc(C)cc2NC(=O)c2ccccc2SC)[nH]c1=O | 0.0799 ± 0.092%
Cc1ccccc1C(=O)N1N=C(Nc2ccccc2)SC1(C)C | 104 ± 8.3%
Cc1ccc2cc(C3NC(=O)c4ccccc4N3)c(Cl)nc2c1 (stereo not drawn) | 72.4 ± 16%
N=C(N)Nc1ccc(-c2ccc(-c3ccc(NC(=N)N)cc3Cl)o2)c(Cl)c1 | 22.2 ± 37%
COc1ccc(-c2cnc3cnc(-c4cccc(OC(C)C)c4)cn23)cc1 | 59 ± 50%
CCc1ccc(C(NCc2nc(N)nc(N(C)C)n2)C(C)C)cc1 (stereo not drawn) | 12.8 ± 16%
CCCn1c(CNc2ccccc2O)nc2ccccc21 | 62.6 ± 7.6%
C[C@]1(O)C[C@@H](c2nc(-c3ccc4ccc(-c5ccccc5)nc4c3)c3c(N)nccn32)C1 | 81.6 ± 9.1%
CCC(Sc1nc2ccccc2o1)C(=O)Nc1nccs1 (stereo not drawn) | 0%
Cc1cc(OCC(=O)Nc2ccc(C(C)C)cc2)n(C)c(=O)c1C#N | 99.6 ± 7.3%
Nc1ncnc2c1c(-c1cnc3ccccc3c1)nn2CC1CCNCC1 | 94.9 ± 5.4%
Cc1cc(O)nc(-n2nc(C)cc2C)n1 | 18.2 ± 21%
N#Cc1nc(-c2ccccc2F)oc1NCCc1ccccc1 | 113 ± 30%

System: Streptococcus suis P1/7
Assay: as above
Details: 10 µM; incubation time 18 h
Experimental: as §1

Compound | percent growth
COc1ccccc1C(C)NCC(=O)Nc1cc(C(F)(F)F)ccc1Cl (stereo not drawn) | 112 ± 23%
CC(C)(C)c1cnc(NC(=O)c2ccccc2O)s1 | 1.61 ± 1.4%
O=C1N(Cc2cc3ccccc3s2)CC2CN(Cc3ccccc3)CCN12 (stereo not drawn) | 83.1 ± 18%
O=C(Nc1c(O)cccc1-c1nc2c(C(=O)O)cccc2o1)c1cc(-c2ccccc2)on1 | 11.1 ± 6.9%
CC(C)(C(=O)Nc1ccc(F)cc1)n1cc(-c2ccccc2F)cn1 | 84.1 ± 6.1%
CCOC(=O)NC(=O)c1ccsc1NC(=O)c1nc2ccccc2s1 | 5.08 ± 8.2%
Cc1ccc(C(=O)Nc2ccc(S(=O)(=O)O)c3cc(S(=O)(=O)O)cc(S(=O)(=O)O)c23)cc1NC(=O)c1cccc(NC(=O)Nc2cccc(C(=O)Nc3cc(C(=O)Nc4ccc(S(=O)(=O)O)c5cc(S(=O)(=O)O)cc(S(=O)(=O)O)c45)ccc3C)c2)c1 | 85.9 ± 15%
COc1ccccc1OCCCCn1c(C2CC2)nc2ccccc21 | 102 ± 21%
Cc1cccc(NC(=O)c2cc(S(=O)(=O)N(C)c3ccc(F)cc3)ccc2Cl)n1 | 112 ± 33%
Cc1nnc(NCc2cccc(Cl)c2)c2ccccc12 | 85.4 ± 29%
NS(=O)(=O)c1cncc(-c2ccc3nccc(-c4cn[nH]c4)c3n2)c1 | 77.6 ± 23%
CCCS(=O)(=O)N1CCC(CO)(Cc2ccccc2C(F)(F)F)CC1 | 82.4 ± 27%
FC(F)(F)c1cccc(-c2nc3c(NCc4ccncc4)nccc3[nH]2)c1 | 72.5 ± 22%
COc1ccc(C(=N)N)cc1-c1cn(-c2ccc(C(=N)N)cc2)nn1 | 75.7 ± 2.9%
CCc1ccc([C@@H]2C[C@H](C(F)(F)F)n3ncc(C(=O)NCc4ccc(OC)cc4)c3N2)cc1 | 75.4 ± 5.3%
COc1cccc(-c2nc3c(N4CCCC4)cccc3n2CC2CCCN2)n1 (stereo not drawn) | 58.2 ± 19%
CN(C(=O)c1cc2c(-c3cncnc3)cccc2[nH]1)c1ccccc1 | 72.2 ± 27%
Nc1ncnc2c1ncn2[C@@H]1O[C@H](COS(=O)(=O)NC(=O)c2ccccc2O)[C@@H](O)[C@H]1O | 78.6 ± 9.8%
COc1cc2ncnc(NC3CCN(Cc4ccccc4)CC3)c2cc1OC | 122 ± 11%
CC1(C)Cc2c(c(N3CCOCC3)nc3snc(Br)c23)CO1 | 82.2 ± 20%

Compound | percent growth
O=C(C(Cc1c[nH]c2ccccc12)NS(=O)(=O)c1ccc(Cl)cc1)N1CCCCC1 (stereo not drawn) | 120 ± 43%
CC(c1cc(Cl)cc(Cl)c1)N(C)c1ncc2c(N)nc(N)nc2n1 (stereo not drawn) | 57.6 ± 42%
COc1cc(NC(C)CCCN)c2ncccc2c1 (stereo not drawn) | 127 ± 60%
CC1COC2(CCN(c3nc(=O)c4cc(C(F)(F)F)cc([N+](=O)[O-])c4s3)CC2)O1 (stereo not drawn) | 81.2 ± 24%
COc1cccc(OC)c1C(=O)Nc1ccc(Cl)c(-c2nc3ccccc3s2)c1 | 119 ± 45%
Cc1ccc(NC(=O)c2nc[nH]c2C(=O)Nc2nc3ccccc3[nH]2)c(C)c1 | 1.93 ± 0.44%
CCc1c(C)nc(-n2nc(C)cc2NC(=O)c2ccccc2SC)[nH]c1=O | 1.97 ± 3.8%
Cc1ccccc1C(=O)N1N=C(Nc2ccccc2)SC1(C)C | 80.9 ± 23%
Cc1ccc2cc(C3NC(=O)c4ccccc4N3)c(Cl)nc2c1 (stereo not drawn) | 116 ± 46%
N=C(N)Nc1ccc(-c2ccc(-c3ccc(NC(=N)N)cc3Cl)o2)c(Cl)c1 | 23.2 ± 34%
COc1ccc(-c2cnc3cnc(-c4cccc(OC(C)C)c4)cn23)cc1 | 25.7 ± 45%
CCc1ccc(C(NCc2nc(N)nc(N(C)C)n2)C(C)C)cc1 (stereo not drawn) | 4.17 ± 0.94%
CCCn1c(CNc2ccccc2O)nc2ccccc21 | 82.1 ± 38%
C[C@]1(O)C[C@@H](c2nc(-c3ccc4ccc(-c5ccccc5)nc4c3)c3c(N)nccn32)C1 | 97 ± 18%
CCC(Sc1nc2ccccc2o1)C(=O)Nc1nccs1 (stereo not drawn) | 9.43 ± 16%
Cc1cc(OCC(=O)Nc2ccc(C(C)C)cc2)n(C)c(=O)c1C#N | 79 ± 12%
Nc1ncnc2c1c(-c1cnc3ccccc3c1)nn2CC1CCNCC1 | 102 ± 20%
Cc1cc(O)nc(-n2nc(C)cc2C)n1 | 2.28 ± 2.3%
N#Cc1nc(-c2ccccc2F)oc1NCCc1ccccc1 | 98.7 ± 25%
